About 7,900 targets were measured; listed, in parts, are those with a hit and a random draw of the rest. About 0.6% of all pairs of compound and target were hits.

Holding throughout (test): log2 fold change, soluble protein after heating vs DMSO (PISA); higher = thermal stabilisation; K562 cells, 10 uM, 30 min; active = over 0.2 and 3.5 SD of the protein, either way, in both replicates (recomputed)
Compound in assay [1]: C1COCCN1CCN2C3=CC=CC=C3N=C2NC(=O)C4=CC(=CC=C4)[N+](=O)[O-] [IRAK-1-4 Inhibitor I]
In short, it runs like this:
(§1)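 K562 cells at 2×10^6 cells/mL were exposed to 10 μM compound for 30 min, then aliquots were heated for 3 min across 48°C-58°C, pooled, and extracted in PBS containing 0.5% NP-40 at 4°C. The supernatant after 21,000xg for 90 min was taken as soluble protein and measured by TMTpro 16plex LC-MS/MS with channel sums equalised. Thermal stability is reported relative to control samples, with values from duplicates. Fold changes are given on a log2 scale.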

Compound in assay [2]: C=CC(=O)N1CCC[C@@H](n2nc(-c3ccc(Oc4ccccc4)cc3)c3c(N)ncnc32)C1 [ibrutinib]
Summed up:
as §1

Compound in assay [3]: CC(=O)c1cnc2ccc(-c3cc(Cl)c(O)c(Cl)c3)nc2c1N[C@H]1CC[C@H](CN(C)C)CC1
Summed up:
as §1

Compound in assay [4]: CC(C)(C)Cn1c(N)nc2ccc(-c3[nH]c(C(C)(C)C)nc3-c3ccc(F)cc3)nc21 [ralimetinib]
Summed up:
as §1

Compound in assay [5]: CC(C)(O)CC(=O)NCCn1ccc2ncnc(Nc3ccc(Oc4cccc(C(F)(F)F)c4)c(Cl)c3)c21
In short, it runs like this:
as §1

Compound in assay [6]: CC(C)C1=C2N=C(C=C(N2N=C1)NCC3=CC=CC=C3)NCCCCCCN
Summed up:
as §1

Compound in assay [7]: CC(C)C[C@@H](C=O)NC(=O)[C@H](CC(C)C)NC(=O)[C@H](CC(C)C)NC(=O)OCc1ccccc1
Summed up: as §1

Compound in assay [8]: CC(C)N(C[C@H]1O[C@@H](n2cnc3c(N)ncnc32)[C@H](O)[C@@H]1O)[C@H]1C[C@@H](CCc2nc3cc(C(C)(C)C)ccc3[nH]2)C1 [pinometostat]
In short, it runs like this: as §1

Compound in assay [9]: CC1=C(C(CC(=O)N1)C2=CC=C(C=C2)C(F)(F)F)C(=O)NC3=C(C=C4C(=C3)C=NN4)F
In short, it runs like this:
as §1

Compound in assay [10]: CC1=C(C2=C(C=C1)C(=O)C3=CC=CC=C3N2CCCN)C
In short, it runs like this: as §1

UniProt P23497, sequence (P23497 whole entry, looked up): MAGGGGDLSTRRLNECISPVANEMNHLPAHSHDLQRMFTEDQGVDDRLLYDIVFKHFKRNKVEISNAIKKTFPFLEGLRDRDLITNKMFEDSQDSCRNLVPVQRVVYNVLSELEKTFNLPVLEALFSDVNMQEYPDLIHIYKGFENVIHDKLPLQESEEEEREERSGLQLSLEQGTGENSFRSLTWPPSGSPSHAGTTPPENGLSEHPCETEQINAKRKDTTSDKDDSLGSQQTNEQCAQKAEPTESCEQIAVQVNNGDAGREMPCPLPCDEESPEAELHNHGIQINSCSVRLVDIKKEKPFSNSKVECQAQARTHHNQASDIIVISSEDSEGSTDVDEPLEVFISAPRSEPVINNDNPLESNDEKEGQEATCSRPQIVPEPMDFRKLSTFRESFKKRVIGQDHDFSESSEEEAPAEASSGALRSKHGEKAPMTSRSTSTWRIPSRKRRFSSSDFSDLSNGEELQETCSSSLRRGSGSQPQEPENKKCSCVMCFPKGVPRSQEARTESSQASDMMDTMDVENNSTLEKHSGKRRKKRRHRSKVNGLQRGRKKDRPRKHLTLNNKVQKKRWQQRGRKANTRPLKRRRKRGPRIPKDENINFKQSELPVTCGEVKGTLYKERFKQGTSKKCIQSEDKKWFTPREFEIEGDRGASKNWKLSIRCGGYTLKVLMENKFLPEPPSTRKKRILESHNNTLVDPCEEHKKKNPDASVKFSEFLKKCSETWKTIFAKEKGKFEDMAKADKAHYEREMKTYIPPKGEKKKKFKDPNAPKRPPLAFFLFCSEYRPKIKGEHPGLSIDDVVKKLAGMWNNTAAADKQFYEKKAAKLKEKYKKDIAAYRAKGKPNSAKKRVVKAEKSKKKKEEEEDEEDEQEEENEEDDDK
UniProt P31641, sequence (P31641 whole entry, looked up): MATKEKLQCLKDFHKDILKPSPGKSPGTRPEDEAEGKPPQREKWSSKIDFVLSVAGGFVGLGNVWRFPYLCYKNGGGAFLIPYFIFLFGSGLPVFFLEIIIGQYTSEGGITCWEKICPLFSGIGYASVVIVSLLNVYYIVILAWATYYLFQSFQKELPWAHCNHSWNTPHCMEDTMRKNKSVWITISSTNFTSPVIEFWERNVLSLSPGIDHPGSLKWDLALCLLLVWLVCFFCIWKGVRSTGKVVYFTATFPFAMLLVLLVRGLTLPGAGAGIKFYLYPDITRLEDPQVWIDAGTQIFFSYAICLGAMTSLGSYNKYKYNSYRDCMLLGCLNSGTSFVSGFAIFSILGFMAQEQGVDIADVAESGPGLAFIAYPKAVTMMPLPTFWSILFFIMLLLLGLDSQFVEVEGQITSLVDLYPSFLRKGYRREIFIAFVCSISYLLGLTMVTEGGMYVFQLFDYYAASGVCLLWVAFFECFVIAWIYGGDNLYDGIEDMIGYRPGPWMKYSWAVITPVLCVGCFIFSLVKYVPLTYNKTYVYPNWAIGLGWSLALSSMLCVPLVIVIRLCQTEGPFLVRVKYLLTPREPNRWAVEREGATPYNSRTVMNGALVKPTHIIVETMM
UniProt P51692, sequence (P51692 whole entry, looked up): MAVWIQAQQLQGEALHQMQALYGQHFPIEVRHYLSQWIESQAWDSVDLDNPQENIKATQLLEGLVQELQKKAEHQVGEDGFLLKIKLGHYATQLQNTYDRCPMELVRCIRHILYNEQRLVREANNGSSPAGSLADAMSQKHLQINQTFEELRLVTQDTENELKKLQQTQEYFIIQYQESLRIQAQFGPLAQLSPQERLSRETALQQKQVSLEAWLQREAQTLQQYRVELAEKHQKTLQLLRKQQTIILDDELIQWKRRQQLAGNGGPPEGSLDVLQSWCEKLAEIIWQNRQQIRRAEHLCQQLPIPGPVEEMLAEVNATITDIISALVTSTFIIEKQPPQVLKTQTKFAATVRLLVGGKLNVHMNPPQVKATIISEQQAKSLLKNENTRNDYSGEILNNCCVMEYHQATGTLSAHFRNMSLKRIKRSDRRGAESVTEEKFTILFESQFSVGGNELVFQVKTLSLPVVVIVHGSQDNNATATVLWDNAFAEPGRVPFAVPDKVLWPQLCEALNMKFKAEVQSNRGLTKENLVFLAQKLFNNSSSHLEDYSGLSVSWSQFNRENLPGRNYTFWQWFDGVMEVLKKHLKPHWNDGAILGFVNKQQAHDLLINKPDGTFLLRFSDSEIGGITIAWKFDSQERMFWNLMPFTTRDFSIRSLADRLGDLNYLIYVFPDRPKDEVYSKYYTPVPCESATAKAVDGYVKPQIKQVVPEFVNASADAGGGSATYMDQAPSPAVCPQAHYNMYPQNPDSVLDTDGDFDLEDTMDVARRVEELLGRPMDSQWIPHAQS
UniProt Q96QD8, sequence (Q96QD8 whole entry, looked up): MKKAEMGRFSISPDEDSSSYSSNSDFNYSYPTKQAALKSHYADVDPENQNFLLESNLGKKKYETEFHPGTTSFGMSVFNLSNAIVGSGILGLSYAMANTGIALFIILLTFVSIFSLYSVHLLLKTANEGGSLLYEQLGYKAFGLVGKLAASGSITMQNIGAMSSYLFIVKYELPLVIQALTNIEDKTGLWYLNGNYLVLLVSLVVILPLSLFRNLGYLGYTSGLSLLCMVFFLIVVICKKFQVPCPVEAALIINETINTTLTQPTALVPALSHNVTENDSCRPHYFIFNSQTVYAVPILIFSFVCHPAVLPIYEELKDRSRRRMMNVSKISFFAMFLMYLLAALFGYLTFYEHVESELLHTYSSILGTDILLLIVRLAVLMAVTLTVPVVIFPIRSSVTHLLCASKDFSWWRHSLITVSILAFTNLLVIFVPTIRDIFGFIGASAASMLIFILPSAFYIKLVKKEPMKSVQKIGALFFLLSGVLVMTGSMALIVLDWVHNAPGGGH
UniProt P55061, sequence (P55061 whole entry, looked up): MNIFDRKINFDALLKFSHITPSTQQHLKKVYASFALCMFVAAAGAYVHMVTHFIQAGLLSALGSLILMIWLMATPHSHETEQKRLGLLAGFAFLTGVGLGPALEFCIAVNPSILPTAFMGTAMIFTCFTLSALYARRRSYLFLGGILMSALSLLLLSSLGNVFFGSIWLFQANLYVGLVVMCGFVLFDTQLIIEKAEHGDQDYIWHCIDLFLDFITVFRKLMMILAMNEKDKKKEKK
UniProt Q8WVK2, sequence (Q8WVK2 whole entry, looked up): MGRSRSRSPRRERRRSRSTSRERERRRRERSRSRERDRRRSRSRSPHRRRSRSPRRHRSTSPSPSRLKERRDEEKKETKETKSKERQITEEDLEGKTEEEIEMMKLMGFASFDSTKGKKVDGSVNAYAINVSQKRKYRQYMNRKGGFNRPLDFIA

On to SLC38A2 (UniProt Q96QD8), for which the log2 fold change in assay [1] was 0.018 (inactive); in assay [2], 0.022 (inactive); in assay [3] it was -0.057 (inactive); in [4], -0.097 (inactive); in [5], -0.12 (inactive); in assay [6], -0.28 (active). The log2 fold change was 0.102 (inactive) in [7], -0.053 (inactive) in [8], 0.019 (inactive) in assay [9] and 0.01 (inactive) in [10].
As to SNRNP27 (UniProt Q8WVK2), the log2 fold change in assay [1] is 0.033 (inactive); in assay [2], 0.002 (inactive); in [3], -0.03 (inactive); in assay [4], -0.118 (inactive); in assay [5], 0.018 (inactive); in assay [6], 0.035 (inactive). Further, the log2 fold change in [7] is 0.054 (inactive); in [8], -0.04 (inactive); in assay [9], 0.082 (inactive); in [10], -0.043 (inactive).
Regarding SP100 isoform 4 (UniProt P23497), the log2 fold change in [1] is 0.006 (inactive); in [2] it was -0.012 (inactive); in assay [3] it was 0.074 (inactive); in assay [4] it was 0.019 (inactive); in assay [5], 0.011 (inactive); in assay [6], -0.015 (inactive). Besides, the log2 fold change in assay [7] was -0.07 (inactive); in [8], -0.035 (inactive); in assay [9], 0.029 (inactive); in assay [10] it was -0.1 (inactive).
For STAT5B (UniProt P51692), the log2 fold change in [1] is -0.153 (inactive); in assay [2], -0.146 (inactive); in assay [3], 0.018 (inactive); in assay [4] it was 0.121 (inactive); in assay [5], -0.401 (inactive); in assay [6], -0.119 (inactive). Moreover, the log2 fold change in assay [7] was 0.044 (inactive); in assay [8], -0.095 (inactive); in assay [9] it was -0.109 (inactive); in [10] it was -0.022 (inactive).
As to TMBIM6 isoform 2 (UniProt P55061), the log2 fold change in [1] is 0.023 (inactive); in assay [2], 0.001 (inactive); in assay [3] it was 0.004 (inactive); in assay [4], -0.208 (inactive); in assay [5], -0.437 (active); in assay [6] it was -0.521 (active). In addition, the log2 fold change in assay [7] is 0.135 (inactive); in [8], 0.017 (inactive); in [9] it was 0.003 (inactive); in assay [10] it was -0.075 (inactive).
In the case of SLC6A6 (UniProt P31641), the log2 fold change was -0.025 (inactive) in assay [1]; 0.036 (inactive) in assay [2]; -0.045 (inactive) in assay [3]; -0.186 (inactive) in assay [4]; -0.033 (inactive) in assay [5]; 0.107 (inactive) in [6]. Also, the log2 fold change is 0.101 (inactive) in [7], -0.071 (inactive) in assay [8], -0.025 (inactive) in assay [9] and -0.181 (inactive) in [10].

The values are drawn from the supplement of paper PMC10849652.
